# In all, about 68,000 compounds went through this assay and about 2,700 (4%) showed an effect of 50% or more. The list comes from a sample in which strong results are over-represented; it also holds similar structures and randomly drawn compounds.
# Test system: Plasmodium berghei
# Assay: Screen against P. berghei liver stage (PbLuc), transformed with Luciferase, at 2uM
# Type: functional, HepG2
# Conditions: tested at 2 uM
row,Structure (SMILES),INHIBITION [%]
1,c1cnn(CC2CN(c3ncnc4ccsc34)CCO2)c1 (stereo not given),32.39
2,COCCN1CC(Nc2nc(C3CCCC3)nc3c2cnn3C)CC1=O (stereo not given),40.4
3,CN1CC2(CCN(C(=O)COc3ccc(Cl)cc3Cl)CC2)OC1=O,16.37
4,c1ccc(Cc2noc(CN3CCc4cncnc4C3)n2)cc1,56.02
5,CCC(=O)NCC(=O)NC(C)c1ccc(OCCC(C)C)cc1 (stereo not given),-14.65
6,CCCN1CCC(c2cc(CCOc3ccc(C(F)(F)F)cc3)[nH]n2)C1 (stereo not given),27.53
7,Cc1[nH]c2ccc(C(=O)N3C[C@@H](O)[C@H](N4CCOCC4)C3)cc2c1C,21.97
8,Cc1ccnc(NC(=O)c2ccc(Br)o2)c1,62.51
9,Fc1ccc2[nH]c(C3CCCN3CCc3ccccn3)nc2c1 (stereo not given),-55.56
10,C=c1ncsc1=C1NN=C(C2CCCN2C(=O)CCn2ccc(C)n2)O1 (stereo not given),-16.2
11,COCCNC(=O)Cn1c(C)cc2nc(SC)n(CC(C)C)c(=O)c21,-24.15
12,O=C(C1CCS(=O)(=O)CC1)N1CCC(Cc2ccc(F)cc2)CC1,9.75
13,COCCOc1cccc(C(=O)N2CCCCC2c2nccs2)c1 (stereo not given),4.41
14,COC(=O)CNC(=O)c1c(-n2cnnn2)sc2c1CCCC2,17.26
15,CCOc1ccccc1CCNC(=O)NCC(O)c1ccsc1 (stereo not given),53.63
16,CNc1cc2c(nn1)CCN(C(=O)c1cc(C)n(C3CC3)c1C)C2,26.06
17,CCCc1cc(N2CCCC2Cn2nc(C)nc2C)n2ncnc2n1 (stereo not given),19.39
18,COCCN1CCC(Nc2c(F)cc(C#N)cc2F)CC1,-22.01
19,COCCN(Cc1ccc(C)o1)C(=O)Nc1nnc(C(F)F)s1,-44.8
20,COCCN1C[C@@H]2CN(Cc3cccc(C)n3)C[C@@H]2C1=O,39.92
21,Fc1cccc(N2CCCC3(C2)CN(c2ncccn2)CCO3)c1 (stereo not given),39.9
22,Cn1ccnc1CN1CCOC(Cn2cccn2)C1 (stereo not given),7.01
23,Cc1csc(N2CCCN(C(=O)c3c(C)oc(C)c3C)CC2)n1,-1.5
24,COC(=O)C(C)N1CCCc2cc(OC)ccc2C1 (stereo not given),58.69
25,Fc1ccc(-c2noc3c2CN(CC2CC2)CC3)cc1F,21.49
26,CCOCCC(=O)Nc1ccnn1-c1ccc(Cl)cc1,-24.07
27,COc1ccc(C(=O)N2CCCC2c2cnn(C)c2)cn1 (stereo not given),80.46
28,O=C(CCc1cc(Cl)no1)N1CCC(c2cc3ncccc3cn2)CC1,15.72

row,Structure (SMILES),INHIBITION [%]
1,CS(=O)(=O)CCCC(=O)Nc1cc(Cl)c(Cl)cn1,59.08
2,CCC(C)(CNC(=O)Nc1nccs1)N1CCOCC1 (stereo not given),21.24
3,COc1cccc2c1OCC(CNC(=O)CSc1ccccn1)C2 (stereo not given),33.11
4,Cc1cc(C(F)(F)F)nn1C(C)C(=O)NN1CCN(C)CC1 (stereo not given),32.88
5,CCOC(=O)C1CCN(C(=O)Cn2ccc3cc(Br)ccc32)CC1,21.14
6,Cn1cc(CN2CC[C@H]3O[C@@H](C(=O)NC4CC4)CC[C@H]32)cn1,-43.66
7,Cc1cnn(CC(C)NCc2nc(-c3ccoc3)no2)c1 (stereo not given),59.68
8,FC(F)(F)c1ccc2nc([C@H]3CCN(C4CCOCC4)C3)[nH]c2c1,54.16
9,O=C(c1ccnc(-n2ccnc2)c1)N1CCCC(n2ccnc2)C1 (stereo not given),70.27
10,O=C1COC2(CCN(Cc3cccs3)CC2)CN1c1ccccc1,-10.6
11,CC(C)c1nn(C)c(N(C)C)c1CNCc1cccnc1N(C)C,39.54
12,Cc1n[nH]c(C2CN(C(=O)c3cc(C)sc3C)CCO2)n1 (stereo not given),40.13
13,CCN(CC)c1nc(Nc2cccc(C(C)O)c2)nc2ccccc12 (stereo not given),6.9
14,CCOC(=O)N1C[C@@H]2CC[C@H]1CN(Cc1ccccc1)C2,18.19
15,COc1ccc(OC)c(-c2nc(CN(C)Cc3nncn3C)c(C)o2)c1,-5.6
16,Cc1noc(CN2CCCC(Cn3nc(C)nc3C)C2)n1 (stereo not given),72.31
17,Cc1nc(CN2CCCC(N(C)Cc3nnc(C4CC4)o3)C2)no1 (stereo not given),-10.47
18,Cc1nnc(-c2cccc(C#N)c2)n1C1CCCN(C(C)C)C1=O (stereo not given),-12.01
19,CNC(=O)CN1CCOCC2(C1)CN(C(=O)CC(C)C)CCO2 (stereo not given),-1.18
20,CNC(=O)c1nc(CN2CCOC(CCCC(C)C)C2)no1 (stereo not given),-65.52
21,Cc1nsc(C(=O)NCCc2ccc(F)cc2)n1,-0.59
22,COc1cccc2sc(N3CC(OC(C)=O)C3)nc12,-5.98
23,COc1cccc2cc(CNC(=O)N3CCC(N4CCCC4)C3)oc12 (stereo not given),25.35
24,CCn1nc(C)cc1S(=O)(=O)N1CCC2(CCCN(C(C)C)C2=O)C1 (stereo not given),55.36
25,Brc1cnc(NCCCOCC2CCOC2)nc1 (stereo not given),20.3
26,COc1cccc(COCC(=O)N2CCCC(c3ccn[nH]3)C2)c1 (stereo not given),14.97
27,COc1ccc(-c2cc(CN)nc3ccnn23)cc1,-11.81
